Results reported in PubChem BioAssay (EPA / NIEHS).
Where “and” joins values, the source holds several entries; their conditions need not be identical. Equal entries are not always repeated. A structure can be active in one record and inactive in another. Calls of active or inactive are those of the source. How the source made its calls: active means hit-call score of the fitted dose curve at least 0.9, where 1 is the maximum; inactive means score below 0.9.

Tests used:
[1] = read-out: Macrophage colony-stimulating factor (MCSF), CSF1 (gene 1435); test: BSK_CASM3C_MCSF: BioMAP Diversity Plus: CASM3C Assay for Macrophage colony-stimulating factor (MCSF) Biomarker Activity (AID 2283044); details: primary human coronary artery smooth muscle cells; actives raise or lower the signal;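 further: M-CSF protein amount quantified by ELISA after 24 h exposure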
[2] = read-out: Low-density lipoprotein receptor (LDLR), LDLR (gene 3949); test: BSK_CASM3C_LDLR: BioMAP Diversity Plus: CASM3C Assay for Low-density lipoprotein receptor (LDLR) Biomarker Activity (AID 2283045); details: primary human coronary artery smooth muscle cells; actives raise or lower the signal;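 further: LDLR protein level on the cell surface quantified by ELISA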
[3] = read-out: Monocyte Chemoattractant Protein-1 (MCP1), CCL2 (gene 6347); test: BSK_CASM3C_MCP1: BioMAP Diversity Plus: CASM3C Assay for Monocyte Chemoattractant Protein-1 (MCP1) Biomarker Activity (AID 2283046); details: primary human coronary artery smooth muscle cells; actives raise or lower the signal;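 further: MCP-1 level quantified by ELISA 24 h after dosing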
[4] = BSK_CASM3C_Proliferation: Cell Proliferation Assessment in the BioMAP Diversity Plus: CASM3C Assay (AID 2283047); details: primary human coronary artery smooth muscle cells;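 further: sulforhodamine B total protein stain as relative cell number at 560 nm; sub-confluent cells exposed 48 h before staining; fitted both ways against DMSO so gain or loss of cell number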
[5] = read-out: Monokine induced gamma interferon (MIG), CXCL9 (gene 4283); test: BSK_CASM3C_MIG: BioMAP Diversity Plus: CASM3C Assay for Monokine induced gamma interferon (MIG) Biomarker Activity (AID 2283048); details: primary human coronary artery smooth muscle cells; actives raise or lower the signal;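 further: MIG protein level measured by ELISA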
[6] = read-out: serum amyloid A (SAA), SAA1 (gene 6288); test: BSK_CASM3C_SAA: BioMAP Diversity Plus: CASM3C Assay for serum amyloid A (SAA) Biomarker Activity (AID 2283049); details: primary human coronary artery smooth muscle cells; actives raise or lower the signal;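 further: SAA protein level quantified by ELISA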
[7] = BSK_CASM3C_SRB: Viability Assessment in the BioMAP Diversity Plus: CASM3C Assay (AID 2283050); details: primary human coronary artery smooth muscle cells;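 further: total protein by SRB staining as cytotoxicity measure in parallel cultures; cells exposed to compound for 24 h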
[8] = read-out: Thrombomodulin, THBD (gene 7056); test: BSK_CASM3C_Thrombomodulin: BioMAP Diversity Plus: CASM3C Assay for Thrombomodulin Biomarker Activity (AID 2283051); details: primary human coronary artery smooth muscle cells; actives raise or lower the signal;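 further: thrombomodulin protein level measured by ELISA 24 h after dosing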
[9] = read-out: Tissue Factor, F3 (gene 2152); test: BSK_CASM3C_TissueFactor: BioMAP Diversity Plus: CASM3C Assay for Tissue Factor Biomarker Activity (AID 2283052); details: primary human coronary artery smooth muscle cells; actives raise or lower the signal;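 further: cell surface tissue factor protein level read by ELISA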
[10] = read-out: Interferon-gamma inducible Protein 10 (IP10), CXCL10 (gene 3627); test: BSK_hDFCGF_IP10: BioMAP Diversity Plus: hDFCGF Assay for Interferon-gamma inducible Protein 10 (IP10) Biomarker Activity (AID 2283053); details: primary human foreskin fibroblasts; actives raise or lower the signal
Method in brief: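 ELISA quantification of IP-10 after a 24 h chemical exposure of human dermal foreskin fibroblast primary cultures. Both increases and decreases versus DMSO fitted.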

Compound	outcome [1]	outcome [2]	outcome [3]	outcome [4]	outcome [5]	outcome [6]	outcome [7]	outcome [8]	outcome [9]	outcome [10]	AC50 [1]	AC50 [4]	AC50 [5]	AC50 [6]	AC50 [7]	AC50 [9]	AC50 [10]	AC50 [2]	AC50 [3]	AC50 [8]
CN1C(=O)N(C)C(O)C1O (centres undefined)	inactive	inactive	inactive	inactive	inactive	inactive	inactive	inactive	inactive	inactive										
C/C=C\C/C=C/CCCCCCCCOC(C)=O		inactive	inactive					inactive			20 µM (active)	26.4 µM (active)	28.5 µM (active)	32.3 µM (active)	36.9 µM (active)	6.46 µM (active)	34.3 µM (active)			
CCCCCCCCCCCCCCCC[N+](C)(C)CC								inactive			1.93 µM (active)	1.61 µM (active)	6.02 µM (active)	2.61 µM (active)	1.88 µM (active)	2.19 µM (active)	2.84 µM (active)	2.94 µM (active)	3.54 µM (active)	
CCCCC/C=C\C/C=C\CCCCCCCC(=O)OC						inactive		inactive			20 µM (active)	14.4 µM (active)	31.1 µM (active)		31.7 µM (active)	11.4 µM (active)	33.5 µM (active)	28.7 µM (active)	33.7 µM (active)	
C=CCOc1c(Br)cc(Br)cc1Br					inactive			inactive			28.3 µM (active)	29.5 µM (active)		20 µM (active)	30.4 µM (active)	16.9 µM (active)	35.5 µM (active)	20 µM (active)	32.3 µM (active)	
O=C(c1ccc(O)cc1)c1ccc(O)cc1O	inactive	inactive	inactive		inactive	inactive	inactive	inactive	inactive	inactive		15.7 µM (active) and 10.5 µM (active)								
CCO[Si](C)(OCC)OCC	inactive	inactive	inactive	inactive	inactive	inactive	inactive	inactive	inactive	inactive										
C=CC(=O)OCC(Br)CBr (centres undefined)						inactive					20 µM (active)	28.5 µM (active)	28 µM (active)		28.4 µM (active)	29.1 µM (active)	5.47 µM (active)	36 µM (active)	27.1 µM (active)	32.8 µM (active)
c1ccc2c(c1)ccc1cc3c(ccc4ccccc43)cc12	inactive	inactive	inactive	inactive	inactive	inactive	inactive	inactive	inactive	inactive										0.0962 µM (active)
CC(C)C(=O)C(C)C	inactive	inactive	inactive	inactive	inactive	inactive	inactive	inactive	inactive	inactive										
O=c1c2ccccc2oc2ccccc12	inactive	inactive	inactive	inactive	inactive	inactive	inactive	inactive		inactive						2.7 µM (active)				
CC(C)(c1cc(Br)c(OCCO)c(Br)c1)c1cc(Br)c(OCCO)c(Br)c1		inactive	inactive	inactive	inactive	inactive	inactive	inactive	inactive		4.39 µM (active)						23.3 µM (active)			
N#[N+]c1ccc2c(S(=O)(=O)[O-])cccc2c1O	inactive	inactive	inactive	inactive	inactive	inactive	inactive	inactive	inactive	inactive										
O=C(Cl)c1cc(C(=O)Cl)cc(C(=O)Cl)c1											14.5 µM (active)	7.85 µM (active)	29.2 µM (active)	20 µM (active)	15 µM (active)	20 µM (active)	31 µM (active)	12.3 µM (active)	32 µM (active)	36.3 µM (active)
COCc1c(C(C)C)nc(C(C)C)c(/C=C/[C@@H](O)C[C@@H](O)CC(=O)O)c1-c1ccc(F)cc1	inactive	inactive	inactive		inactive	inactive	inactive			inactive		0.056 µM (active)				0.00777 µM (active)				0.00777 µM (active)
S=C(NC1CCCCC1)NC1CCCCC1	inactive	inactive	inactive	inactive	inactive	inactive	inactive		inactive	inactive										20 µM (active)
c1ccc2c(c1)ccc1ncccc12	inactive	inactive	inactive	inactive	inactive	inactive	inactive	inactive	inactive	inactive										
Nc1ccc(N)c(Cl)c1		inactive	inactive		inactive	inactive	inactive		inactive		8.11 µM (active) and 1.83 µM (active)	28.7 µM (active)	6.03 µM (active)		16.1 µM (active)	1.13 µM (active)	16 µM (active) and 20.2 µM (active)			2.9 µM (active) and 3.08 µM (active)
